Measured values as given in PubChem BioAssay (NCATS).
Records with an inconclusive call do not appear. Active and inactive are the calls of the source. Unless noted, calls come from the whole dose curve.

What was measured:
[1] = target: Lysosomal acid glucosylceramidase (Homo sapiens) (UniProt P04062); assay: Glucocerebrosidase-p2 (AID 348; in the data active = potency below about 10 µM; note: potency is the fitted concentration of half-maximal effect); conditions: purified GBA, blue fluorogenic substrate, 40 min
How it was run: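 Compounds titrated from 0.6 nM upwards against 0.2 nM enzyme in pH 5.9 citric acid/KH2PO4, taurocholate, tween-20; blue fluorogenic substrate 80 uM, 40 min room temperature, stopped and read Ex 365/Em 440 for AC50.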

[2] = AP1 Signaling Pathway (AID 357; active = well fitted curve in either direction with a large enough effect, not every such curve was filed as active; note: % is set by controls: 0 for no effect and ±100 for the full control effect); conditions: ME-180 AP-1-bla reporter, EGF-induced, beta-lactamase ratio, 5 h; at 7.69 µM (top of the series) unless noted
How it was run: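 Modulation of EGF-driven AP-1 transcription was assessed with a beta-lactamase reporter in ME-180 cells. Compound and EC50 EGF were co-incubated 5 hours at 37 °C before 2.5-hour CCF4 loading at room temperature and dual-emission reading.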

[3] = target: Cytochrome P450 1A2 (Homo sapiens) (UniProt P05177); assay: p450-cyp1a2 (AID 410); conditions: recombinant CYP1A2, luciferin-ME demethylation, luminescence; series mostly up to 57 µM; note: potency is the fitted concentration of half-maximal effect;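 for activity change, negative = inhibition: -100% = full effect of reference inhibitor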
How it was run: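 Inhibition was calculated relative to 57 uM furafylline (full inhibition). The reaction used human CYP1A2 at 20nM with Luciferin-ME at its Km, 100uM, driven by an NADPH-regenerating system for 60 min at room temperature.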

[4] = target: Glucocorticoid receptor (Homo sapiens) (UniProt P04150); assay: GR-GFP Redistribution (AID 450;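 active = compounds whose dose series gives a full or clear partial fitted curve of increased nuclear translocation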; note: potency is the fitted concentration of half-maximal effect); conditions: U2OS GR-GFP nuclear translocation, laser cytometry, 2 h
[5] = target: Glucocorticoid receptor (Homo sapiens) (UniProt P04150); assay: GR-EFC Redistribution (AID 451); conditions: CHO-K1 GR-EFC translocation, beta-gal luminescence, 2 h; note: potency is the fitted concentration of half-maximal effect
How it was run: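 Translocation of GR-ED fusion to nuclear EA restores b-gal, read by luminescence after 1 h room-temperature detection. Engineered CHO-K1 biosensor cells, 1,000/well, exposed 2 h at 37 C to titrations up to 46 uM final.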

[6] = target: Mitogen-activated protein kinase 10 (Mus musculus) (UniProt Q61831); assay: JNK3 AlphaScreen Assay (AID 530; active = well fitted curve in either direction with a large enough effect, not every such curve was filed as active;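 note: kinase came from lysate of stimulated human HepG2 cells; signal reports phosphorylation of biotinylated GST-cJun 1-79 at Ser73 with 10 µM ATP; % is set by controls: 0 for no effect and ±100 for the full control effect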); conditions: JNK3 lysate, c-Jun phosphorylation; series mostly up to 57.1 µM
How it was run: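 Room-temperature AlphaScreen kinase assay; pre-activated HepG2 lysate as JNK3 source, biotin-GST-cJun(1-79) substrate, 10 uM ATP, compound 15 min preincubation.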

[7] = target: Cytochrome P450 3A4 (Homo sapiens) (UniProt P08684); assay: qHTS Assay for Inhibitors and Substrates of Cytochrome P450 3A4 (AID 884; active = well fitted curve in the direction sought with a large enough effect; an effect the other way counts as inactive or inconclusive; note: potency is the fitted concentration of half-maximal effect; nearly all actives have a fitted effect of over 50% in size); conditions: recombinant CYP3A4, Luciferin-PPXE luminescence; series mostly up to 57.1 µM
How it was run: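 20 nM human CYP3A4 with 25 uM Luciferin-PPXE (at KM) in 200 mM KPO4, preincubated 10 min with compound; NADPH regeneration started a 60 min RT reaction. Luciferin detected by luminescence, normalized to 57 uM ketoconazole as full inhibition.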

[8] = target: Cytochrome P450 3A4 (Homo sapiens) (UniProt P08684); assay: qHTS Assay for Activators of Cytochrome P450 3A4 (AID 885; active = well fitted curve in the direction sought with a large enough effect; an effect the other way counts as inactive or inconclusive; note: nearly all actives have a fitted effect of over 65% in size); conditions: recombinant CYP3A4, Luciferin-PPXE luminescence, 60 min; series mostly up to 57.1 µM
How it was run: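 Human CYP3A4 (20 nM) with Luciferin-PPXE at 25 uM (its KM) in 200 mM KPO4; 10 min compound preincubation, then NADPH regeneration and 60 min reaction at RT. Luciferin read by luminescence; normalized to 57 uM ketoconazole full inhibition.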

[9] = Confirmation and Secondary Assay for Modulators of Hemoglobin Beta Chain Splicing at IVS2 654 locus (AID 910; active = well fitted curve in the direction sought with a large enough effect; an effect the other way counts as inactive or inconclusive;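 note: HeLa cells stably carrying EGFP split by mutant beta-globin IVS2-654 intron; per-well total GFP intensity by laser scanning cytometry after 2-day treatment; % of control where 0% means no effect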); conditions: HeLa EGFP-654 splicing reporter, GFP fluorescence, 48 h; series mostly up to 38.3 µM
How it was run: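 Readout: per-well total peak green fluorescence (488 nm ex, 500–520 nm em) from objects 5–250 µm, reflecting correct splicing of an EGFP-654 reporter. Compounds were applied for 2 days at 37 °C to overnight-plated HeLa EGFP-654 cells; controls were DMSO and 500 nM IVS2-654 PNA.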

[10] = Confirmation and Secondary Assay for Modulators of Hemoglobin Beta Chain Splicing at IVS2 705 locus (AID 930; active = well fitted curve in the direction sought with a large enough effect; an effect the other way counts as inactive or inconclusive;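 note: HeLa cells stably expressing the EGFP-705 splicing reporter; GFP fluorescence per well restored by corrected splicing of the IVS2-705 intron in EGFP; % of control where 0% means no effect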); conditions: HeLa EGFP-705 splicing reporter, GFP fluorescence, 48 h; series mostly up to 38.3 µM
How it was run: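 First, HeLa EGFP-705 cells are seeded at 500/well in Optimem with 2% FCS and left overnight. Next, compound or DMSO is added for 2 days. Finally wells are laser-scanned and total peak GFP intensity scored.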

[11] = qHTS Assay for Lipid Storage Modulators (AID 1519); conditions: Drosophila S3 cells, BODIPY lipid droplet/cell ratio, laser cytometry, cells loaded with oleic acid; for activity change, negative = inhibition: at 57.5 µM (top of the series)
How it was run: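 Cells seeded at 5,000 per well were treated with compounds over a concentration series and loaded with oleic acid (400 uM, as added). Lipid droplet fluorescence (488 nm excitation, 500-530 nm channel) was read by laser-scanning cytometry and normalized to 20 uM Triacsin C.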

[12] = target: Ubiquitin carboxyl-terminal hydrolase 1 (Homo sapiens) (UniProt O94782); assay: Inhibitors of USP1/UAF1: Pilot qHTS (AID 504865; active = well fitted curve in the direction sought with a large enough effect; an effect the other way counts as inactive or inconclusive;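 note: rhodamine fluorescence freed from ubiquitin-rhodamine substrate followed over time; top concentration of the series differs between compounds; % is set by controls: 0 for no effect and ±100 for the full control effect; nearly all actives have a fitted effect of over 35% in size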); conditions: purified USP1/UAF1, Ub-rhodamine cleavage fluorescence; series mostly up to 54.9 µM
How it was run: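 Deubiquitinase activity followed as kinetic rhodamine fluorescence release from 150 nM Ub-Rho. 1 nM USP1/UAF1 with compound, after 15 min room-temperature preincubation, in HEPES pH 7.8 buffer containing TCEP, EDTA, BSA and Tween-20.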

[13] = Primary qHTS for small molecule stabilizers of the endoplasmic reticulum resident proteome: Secreted ER Calcium Modulated Protein (SERCaMP) assay (AID 1508630; active = well fitted curve in the direction sought with a large enough effect; an effect the other way counts as inactive or inconclusive; note: % is set by controls: 0 for no effect and ±100 for the full control effect); conditions: SH-SY5Y GLuc-SERCaMP (Gaussia luciferase released on ER calcium loss) secretion, thapsigargin, luminescence; series mostly up to 38.4 µM
How it was run: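 GLuc-SERCaMP-expressing SH-SY5Y cells, pretreated 16 h with compound, are challenged with thapsigargin to empty ER calcium stores; after 4 h, coelenterazine is added directly to the medium and luminescence is imaged.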

[14] = Stat Signaling Pathway (AID 446; active = well fitted curve in either direction with a large enough effect, not every such curve was filed as active;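 note: ME-180 cervical cancer cells given 40 pM IL-6 alongside compound; SIE-controlled beta-lactamase reporter measured as 460/530 nm FRET emission ratio; % is set by controls: 0 for no effect and ±100 for the full control effect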); conditions: ME-180 SIE beta-lactamase reporter, IL-6 stimulated, 5 h; at 7.69 µM (top of the series) unless noted
How it was run: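 ME-180 cells carrying a SIE-driven beta-lactamase reporter are stimulated with 40 pM IL-6 for 5 h at 37C in the presence of compound. The 460/530 nm FRET substrate ratio is read after 2.5 h at RT. Data are normalised to 300 pM IL-6 and to 125 nM JAK inhibitor controls.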

[15] = target: 3',5'-cyclic-AMP phosphodiesterase 4B (Homo sapiens) (UniProt Q07343); assay: qHTS Assay for Inhibitors of PDE-IV (AID 607; active = well fitted activation curve with a large enough effect in the main read-out, with a control signal flat, not every such curve was filed as active; note: % of control where 0% means no effect); conditions: HEK293 ACTOne CNG channel cells, membrane potential fluorescence; series mostly up to 22.9 µM
How it was run: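 HEK293 ACTOne cells with CNG channel (1000/well), endogenous PDE4; membrane potential dye, compounds up to 22.9 uM final. Fluorescence Ex 535/Em 590; RO 20-1724 (100 uM final) as reference.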

[16] = qHTS Assay for Identification of Small Molecule Agonists for Hypoxia Response Element Signaling Pathway (AID 914; active = well fitted activation curve with a large enough effect in the signal ratio, with a control signal flat, not every such curve was filed as active; the % refers to the signal ratio; note: % of control where 0% means no effect); conditions: ME-180 (cervical carcinoma) HRE-bla reporter, beta-lactamase ratio, CoCl2, 17 h; activation: stronger effect = higher value
How it was run: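 Positive modulation of EC50 CoCl2-induced hypoxia response element signaling is measured in ME-180 cells with a beta-lactamase reporter. Compounds are titrated, incubation runs 17 hours, and %Activity derives from the blue/green ratio.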

[17] = target: Cytochrome P450 2C9 (Homo sapiens) (UniProt P11712); assay: qHTS Assay for Inhibitors and Substrates of Cytochrome P450 2C9 (AID 883; active = well fitted curve in the direction sought with a large enough effect; an effect the other way counts as inactive or inconclusive; note: potency is the fitted concentration of half-maximal effect; nearly all actives have a fitted effect of over 60% in size); conditions: recombinant CYP2C9, luciferin-H luminescence, 60 min; series mostly up to 57.1 µM
How it was run: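 Turnover of Luciferin-H (100uM, KM) by 10nM human CYP2C9 was measured over 60 min at 37C with NADPH regeneration; inhibitors and some substrates reduce luminescence. Data normalized to sulphaphenazole 57uM.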

[18] = target: Cytochrome P450 2C19 (Homo sapiens) (UniProt P33261); assay: qHTS Assay for Inhibitors and Substrates of Cytochrome P450 2C19 (AID 899; active = well fitted curve in the direction sought with a large enough effect; an effect the other way counts as inactive or inconclusive; note: potency is the fitted concentration of half-maximal effect; nearly all actives have a fitted effect of over 60% in size); conditions: recombinant CYP2C19, luciferin-H EGE luminescence; series mostly up to 57.1 µM
How it was run: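 Reactions contain 5nM enzyme, 10uM Luciferin-H EGE (KM) and 50mM KPO4; compound preincubates 10 min at 37C, NADPH regeneration starts turnover for 60 min. Luminescence after detection reagent gives activity.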

[19] = measured here: cell count channel max response
[20] = measured here: lipid channel max response

Chain of Cytochrome P450 3A4 (Homo sapiens) (P08684 whole entry, looked up): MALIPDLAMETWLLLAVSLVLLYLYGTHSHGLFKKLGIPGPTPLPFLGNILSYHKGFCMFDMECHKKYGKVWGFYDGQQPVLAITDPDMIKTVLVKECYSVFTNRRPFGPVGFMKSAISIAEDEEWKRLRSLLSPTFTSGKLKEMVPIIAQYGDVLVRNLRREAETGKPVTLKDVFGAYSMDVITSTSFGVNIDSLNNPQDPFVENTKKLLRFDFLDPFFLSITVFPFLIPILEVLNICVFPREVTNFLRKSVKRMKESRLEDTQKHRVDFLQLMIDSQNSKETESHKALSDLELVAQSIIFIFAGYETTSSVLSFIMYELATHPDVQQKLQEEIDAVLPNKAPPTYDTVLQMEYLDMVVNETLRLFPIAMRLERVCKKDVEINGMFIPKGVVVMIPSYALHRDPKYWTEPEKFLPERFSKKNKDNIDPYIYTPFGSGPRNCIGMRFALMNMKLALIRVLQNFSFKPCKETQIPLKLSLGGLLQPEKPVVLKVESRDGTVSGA
Chain of Glucocorticoid receptor (Homo sapiens) (P04150 whole entry, looked up, the tested form may be a part): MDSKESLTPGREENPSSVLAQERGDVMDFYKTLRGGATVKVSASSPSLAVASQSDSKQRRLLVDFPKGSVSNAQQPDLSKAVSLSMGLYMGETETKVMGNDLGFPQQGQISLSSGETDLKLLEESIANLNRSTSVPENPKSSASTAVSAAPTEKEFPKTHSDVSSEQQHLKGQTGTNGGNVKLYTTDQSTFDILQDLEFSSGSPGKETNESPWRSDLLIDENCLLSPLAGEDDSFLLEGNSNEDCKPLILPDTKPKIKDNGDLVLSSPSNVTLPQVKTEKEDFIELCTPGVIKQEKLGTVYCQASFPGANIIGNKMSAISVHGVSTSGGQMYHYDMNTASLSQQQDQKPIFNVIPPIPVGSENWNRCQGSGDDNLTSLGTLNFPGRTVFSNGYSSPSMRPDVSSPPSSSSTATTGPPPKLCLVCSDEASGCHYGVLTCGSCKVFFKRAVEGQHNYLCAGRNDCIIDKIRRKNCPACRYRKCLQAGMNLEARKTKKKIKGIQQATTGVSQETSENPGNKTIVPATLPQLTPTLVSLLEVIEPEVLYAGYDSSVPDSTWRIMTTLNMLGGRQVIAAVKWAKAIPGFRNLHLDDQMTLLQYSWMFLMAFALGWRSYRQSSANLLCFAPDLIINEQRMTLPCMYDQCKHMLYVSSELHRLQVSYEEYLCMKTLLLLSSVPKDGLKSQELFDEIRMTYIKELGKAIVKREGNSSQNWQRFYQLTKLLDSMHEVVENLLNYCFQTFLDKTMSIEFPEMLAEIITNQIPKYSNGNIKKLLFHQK
Chain of Lysosomal acid glucosylceramidase (Homo sapiens) (P04062 whole entry, looked up): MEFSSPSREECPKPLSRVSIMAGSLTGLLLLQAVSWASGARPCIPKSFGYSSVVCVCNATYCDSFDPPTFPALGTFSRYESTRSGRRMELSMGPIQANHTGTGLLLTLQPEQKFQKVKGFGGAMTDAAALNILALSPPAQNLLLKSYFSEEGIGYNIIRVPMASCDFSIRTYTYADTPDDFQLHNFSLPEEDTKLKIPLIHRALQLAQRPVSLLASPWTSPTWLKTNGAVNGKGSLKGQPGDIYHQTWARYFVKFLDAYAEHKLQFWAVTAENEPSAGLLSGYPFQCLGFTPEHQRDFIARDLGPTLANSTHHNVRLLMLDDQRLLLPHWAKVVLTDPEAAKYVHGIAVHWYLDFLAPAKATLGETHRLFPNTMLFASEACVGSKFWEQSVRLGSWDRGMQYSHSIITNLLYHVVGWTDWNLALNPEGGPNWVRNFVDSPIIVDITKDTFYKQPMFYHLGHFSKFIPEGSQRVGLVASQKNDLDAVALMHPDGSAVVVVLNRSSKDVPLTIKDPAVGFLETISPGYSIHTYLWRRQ
Chain of 3',5'-cyclic-AMP phosphodiesterase 4B (Homo sapiens) (Q07343 whole entry, looked up): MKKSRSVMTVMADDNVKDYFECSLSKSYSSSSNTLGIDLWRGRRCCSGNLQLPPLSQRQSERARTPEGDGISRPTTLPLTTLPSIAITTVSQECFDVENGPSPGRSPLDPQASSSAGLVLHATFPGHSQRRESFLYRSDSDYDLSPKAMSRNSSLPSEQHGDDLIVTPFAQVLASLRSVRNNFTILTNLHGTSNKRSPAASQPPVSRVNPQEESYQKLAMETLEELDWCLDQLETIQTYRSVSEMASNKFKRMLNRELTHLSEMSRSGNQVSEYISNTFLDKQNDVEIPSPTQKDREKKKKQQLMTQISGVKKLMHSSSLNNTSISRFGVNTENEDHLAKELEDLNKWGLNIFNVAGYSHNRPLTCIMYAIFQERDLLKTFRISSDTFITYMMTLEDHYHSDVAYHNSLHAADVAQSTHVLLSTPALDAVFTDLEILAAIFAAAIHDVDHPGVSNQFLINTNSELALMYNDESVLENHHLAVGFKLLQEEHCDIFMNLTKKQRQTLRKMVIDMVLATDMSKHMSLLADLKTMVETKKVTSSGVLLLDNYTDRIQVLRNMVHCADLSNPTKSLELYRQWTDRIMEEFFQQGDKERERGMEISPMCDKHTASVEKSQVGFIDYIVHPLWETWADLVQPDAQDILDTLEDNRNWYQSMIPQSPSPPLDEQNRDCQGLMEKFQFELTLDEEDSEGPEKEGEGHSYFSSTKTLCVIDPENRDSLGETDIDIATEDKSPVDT
Chain of Cytochrome P450 1A2 (Homo sapiens) (P05177 whole entry, looked up): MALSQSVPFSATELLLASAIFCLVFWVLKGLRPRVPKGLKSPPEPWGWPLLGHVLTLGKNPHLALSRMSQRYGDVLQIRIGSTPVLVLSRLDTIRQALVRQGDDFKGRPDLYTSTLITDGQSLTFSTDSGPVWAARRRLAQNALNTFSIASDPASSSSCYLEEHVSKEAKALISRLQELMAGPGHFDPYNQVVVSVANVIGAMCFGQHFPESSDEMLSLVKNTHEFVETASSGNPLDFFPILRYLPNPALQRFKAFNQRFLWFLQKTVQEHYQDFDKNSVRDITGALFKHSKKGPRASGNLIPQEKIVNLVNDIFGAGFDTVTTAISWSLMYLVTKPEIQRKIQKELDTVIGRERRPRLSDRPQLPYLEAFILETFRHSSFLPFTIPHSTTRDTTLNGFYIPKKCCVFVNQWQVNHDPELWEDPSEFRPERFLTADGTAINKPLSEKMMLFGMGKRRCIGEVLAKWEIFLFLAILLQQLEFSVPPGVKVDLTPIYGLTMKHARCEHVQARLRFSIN
Chain of Ubiquitin carboxyl-terminal hydrolase 1 (Homo sapiens) (O94782 whole entry, looked up): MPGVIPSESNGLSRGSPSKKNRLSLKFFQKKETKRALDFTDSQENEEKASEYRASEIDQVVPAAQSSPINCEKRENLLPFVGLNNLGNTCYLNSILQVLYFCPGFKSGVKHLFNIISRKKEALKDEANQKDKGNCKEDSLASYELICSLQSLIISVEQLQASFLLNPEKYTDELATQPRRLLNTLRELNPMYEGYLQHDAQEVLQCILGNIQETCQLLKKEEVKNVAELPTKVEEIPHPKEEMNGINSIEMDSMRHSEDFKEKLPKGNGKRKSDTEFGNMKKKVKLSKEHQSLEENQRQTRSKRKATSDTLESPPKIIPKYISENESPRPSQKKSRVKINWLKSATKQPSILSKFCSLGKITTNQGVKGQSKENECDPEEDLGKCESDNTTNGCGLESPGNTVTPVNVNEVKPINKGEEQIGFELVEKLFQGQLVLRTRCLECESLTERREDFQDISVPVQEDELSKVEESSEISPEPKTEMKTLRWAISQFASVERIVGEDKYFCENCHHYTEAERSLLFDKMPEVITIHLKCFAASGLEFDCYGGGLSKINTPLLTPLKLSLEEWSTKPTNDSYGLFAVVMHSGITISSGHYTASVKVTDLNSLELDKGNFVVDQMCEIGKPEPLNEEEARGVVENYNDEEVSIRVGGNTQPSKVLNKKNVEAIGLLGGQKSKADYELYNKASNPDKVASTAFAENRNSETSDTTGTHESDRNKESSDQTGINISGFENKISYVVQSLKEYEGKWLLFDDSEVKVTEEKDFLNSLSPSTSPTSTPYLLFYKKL
Chain of Cytochrome P450 2C19 (Homo sapiens) (P33261 whole entry, looked up): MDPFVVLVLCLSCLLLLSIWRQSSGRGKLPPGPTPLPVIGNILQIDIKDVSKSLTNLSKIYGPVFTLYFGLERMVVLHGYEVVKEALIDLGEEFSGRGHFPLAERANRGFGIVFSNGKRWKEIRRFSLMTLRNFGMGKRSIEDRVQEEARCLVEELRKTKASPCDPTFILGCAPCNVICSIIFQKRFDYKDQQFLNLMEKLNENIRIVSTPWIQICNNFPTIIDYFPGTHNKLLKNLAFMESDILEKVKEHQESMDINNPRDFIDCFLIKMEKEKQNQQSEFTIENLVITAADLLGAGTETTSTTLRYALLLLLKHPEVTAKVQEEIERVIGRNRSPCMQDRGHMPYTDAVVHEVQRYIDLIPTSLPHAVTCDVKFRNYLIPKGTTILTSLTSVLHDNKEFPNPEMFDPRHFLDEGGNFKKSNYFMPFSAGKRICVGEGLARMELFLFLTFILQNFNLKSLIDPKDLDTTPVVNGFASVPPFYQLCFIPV
Chain of Cytochrome P450 2C9 (Homo sapiens) (P11712 whole entry, looked up): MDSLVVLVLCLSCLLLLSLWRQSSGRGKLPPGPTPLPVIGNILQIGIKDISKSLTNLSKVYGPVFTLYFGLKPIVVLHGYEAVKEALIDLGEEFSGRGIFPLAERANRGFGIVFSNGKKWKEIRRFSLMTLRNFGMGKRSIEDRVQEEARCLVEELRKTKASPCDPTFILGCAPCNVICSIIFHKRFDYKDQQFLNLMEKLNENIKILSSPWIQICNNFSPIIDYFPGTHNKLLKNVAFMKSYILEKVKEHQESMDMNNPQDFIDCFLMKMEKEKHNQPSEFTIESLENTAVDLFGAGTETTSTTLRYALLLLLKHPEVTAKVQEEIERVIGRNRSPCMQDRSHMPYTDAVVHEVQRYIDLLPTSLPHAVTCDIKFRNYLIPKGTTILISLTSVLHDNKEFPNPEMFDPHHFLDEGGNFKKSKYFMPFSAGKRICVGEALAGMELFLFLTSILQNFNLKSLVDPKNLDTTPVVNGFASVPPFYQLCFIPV

SMILES	Potency [1]	activity change, negative = inhibition [2]	Potency [3]	Potency [4]	Potency [5]	Potency [6]	Potency [7]	Potency [8]	Potency [9]	outcome [10]	activity change, negative = inhibition [11]	max response [11, 19]	max response [11, 20]	Potency [12]	outcome [13]	activity, negative = inhibition [14]	Potency [15]	activation [16]	Potency [17]	Potency [18]
CS(=O)(=O)Nc1cccc(-c2nc(NCc3cccs3)c3ccccc3n2)c1	> 2.29 µM (inactive)	-19.7% (inactive)	1 µM (active)	> 46 µM (inactive)	> 46 µM (inactive)	inactive	3.16 µM (active)	inactive	inactive	inactive	6.98% (inactive)	-9.8%	-2.81%	inactive	inactive					
c1ccc(C(c2ccccc2)N2CCCC3(CCNCC3)C2)cc1	> 11.4 µM (inactive)	-3.1% (inactive)	7.94 µM (active)		> 46 µM (inactive)	inactive		inactive			-1.73% (inactive)	-12.4%	-10.8%		inactive	4.89% (inactive)	inactive	19.3% (inactive)		
Cn1cccc1C(=O)N1CCC[C@@]2(CCN(C(c3ccccc3)c3ccccc3)C2)C1	> 11.4 µM (inactive)	0.163% (inactive)	20 µM (active)		> 46 µM (inactive)	inactive		inactive			0.948% (inactive)	10.5%	14.1%		inactive	9.39% (inactive)				
O=C(Oc1ccccc1)N1CCC2(CC1)CN(c1ccncc1)C2	> 11.4 µM (inactive)	-1.8% (inactive)	inactive		> 46 µM (inactive)			inactive			1.74% (inactive)	0.26%	4.81%		inactive	-4.7% (inactive)	inactive		3.16 µM (active)	7.94 µM (active)
COc1ccccc1CN1CCCC2(CCN(C(=O)c3csnn3)CC2)C1	> 11.4 µM (inactive)	3.73% (inactive)	inactive		> 46 µM (inactive)	inactive		inactive			6.98% (inactive)	9.62%	21.2%		inactive	0.773% (inactive)	inactive	12.1% (inactive)		
O=S(=O)(c1ccccc1)N1CCC2(CCN(Cc3ccccc3)CC2)CC1	> 11.4 µM (inactive)	5.55% (inactive)	inactive		> 46 µM (inactive)	inactive					3.53% (inactive)	18.1%	22.9%		inactive	1.04% (inactive)	inactive	14.1% (inactive)		
O=C(c1cc(C(F)(F)F)cc(C(F)(F)F)c1)N1CCC2(CCN(Cc3ccccc3)CC2)CC1	> 11.4 µM (inactive)	9.59% (inactive)	inactive		> 46 µM (inactive)	inactive					2.31% (inactive)	18.5%	24.9%		inactive	-1.85% (inactive)	inactive	4.02% (inactive)		
